Results: the supplement of paper PMC10849652
Targets with a hit are over-represented here; the source holds about 8,800 in all. About 0.5% of all pairs of compound and target were hits.

What was measured:
Experiment in all cases: log2 fold change, soluble protein after heating vs DMSO (PISA); higher = thermal stabilisation; K562 lysate, 10 uM; active = over 0.2 and 3.5 SD of the protein, either way, in both replicates (recomputed)
nilotinib = compound: Cc1cn(-c2cc(NC(=O)c3ccc(C)c(Nc4nccc(-c5cccnc5)n4)c3)cc(C(F)(F)F)c2)cn1 [nilotinib]
Summary of the method: (§1)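 Log-two fold change in thermal stability relative to solvent controls is reported from duplicates. For each sample, crude K562 extract from dounce-homogenised pellets in PBS pH 7.4 with 1 mM MgCl2, at 1 mg/mL protein, was treated with 10 μM compound for 30 min. Aliquots heated for 3 min across 48°C-58°C were pooled, brought to 0.5% NP-40 at 4°C and cleared at 21,000xg for 90 min. The supernatant was quantified by TMTpro 16plex LC-MS/MS with channel sums equalised.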

[1] = compound: Cc1nc(Nc2n[nH]c3c2CN(C(=O)N[C@H](CN(C)C)c2ccccc2)C3(C)C)c2sccc2n1
Summary of the method: as §1

dasatinib = compound: Cc1nc(Nc2ncc(C(=O)Nc3c(C)cccc3Cl)s2)cc(N2CCN(CCO)CC2)n1 [dasatinib]
Summary of the method: as §1

[2] = compound: Cc1ncc(-c2ccnc(Nc3ccc(S(C)(=O)=O)cc3)n2)n1C(C)C
Summary of the method: as §1

[3] = compound: Cn1cc(-c2ccc3c(c2)CCN3C(=O)Cc2cccc(C(F)(F)F)c2)c2c(N)ncnc21
Summary of the method: as §1

quisinostat = compound: Cn1cc(CNCC2CCN(c3ncc(C(=O)NO)cn3)CC2)c2ccccc21 [quisinostat]
Summary of the method: as §1

tipifarnib = compound: Cn1cncc1[C@@](N)(c1ccc(Cl)cc1)c1ccc2c(c1)c(-c1cccc(Cl)c1)cc(=O)n2C [tipifarnib]
Summary of the method: as §1

[4] = compound: NC(=O)Nc1cc(-c2cccc(F)c2)sc1C(=O)N[C@H]1CCCNC1
Summary of the method: as §1

[5] = compound: NC(=O)c1cnc(N[C@@H]2CCCC[C@@H]2N)nc1Nc1cccc(-n2nccn2)c1
Summary of the method: as §1

[6] = compound: NC1(c2ccc(-c3nc4ccn5c(=O)[nH]nc5c4cc3-c3ccccc3)cc2)CCC1
Summary of the method: as §1

Measured: log2 fold change

EIF2AK1 (UniProt Q9BQI3)
UniProt Q9BQI3, sequence (Q9BQI3 whole entry, looked up): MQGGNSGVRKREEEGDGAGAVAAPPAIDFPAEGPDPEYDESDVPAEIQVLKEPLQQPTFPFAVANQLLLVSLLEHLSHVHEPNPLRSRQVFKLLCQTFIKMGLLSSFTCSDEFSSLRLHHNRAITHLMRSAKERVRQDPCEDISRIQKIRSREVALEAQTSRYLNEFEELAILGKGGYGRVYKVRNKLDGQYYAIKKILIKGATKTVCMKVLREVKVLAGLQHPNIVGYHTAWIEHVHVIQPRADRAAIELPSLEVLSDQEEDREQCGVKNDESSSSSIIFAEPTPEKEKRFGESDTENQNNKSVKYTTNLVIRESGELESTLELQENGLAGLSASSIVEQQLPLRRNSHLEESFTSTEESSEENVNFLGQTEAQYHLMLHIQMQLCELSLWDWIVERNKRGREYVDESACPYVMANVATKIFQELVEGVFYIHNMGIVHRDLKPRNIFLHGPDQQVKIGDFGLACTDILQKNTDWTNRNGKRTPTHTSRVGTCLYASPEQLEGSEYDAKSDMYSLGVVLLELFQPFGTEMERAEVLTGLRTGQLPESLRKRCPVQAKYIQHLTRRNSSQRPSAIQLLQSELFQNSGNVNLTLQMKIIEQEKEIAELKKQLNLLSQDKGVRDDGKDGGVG
inactive: nilotinib -0.006 | [1] 0.211 | dasatinib -0.027 | [2] -0.154 | [3] 0.078 | quisinostat -0.077 | tipifarnib 0.007 | [4] -0.031 | [5] 0.062 | [6] 0.021

ERI1 (UniProt Q8IV48)
UniProt Q8IV48, sequence (Q8IV48 whole entry, looked up): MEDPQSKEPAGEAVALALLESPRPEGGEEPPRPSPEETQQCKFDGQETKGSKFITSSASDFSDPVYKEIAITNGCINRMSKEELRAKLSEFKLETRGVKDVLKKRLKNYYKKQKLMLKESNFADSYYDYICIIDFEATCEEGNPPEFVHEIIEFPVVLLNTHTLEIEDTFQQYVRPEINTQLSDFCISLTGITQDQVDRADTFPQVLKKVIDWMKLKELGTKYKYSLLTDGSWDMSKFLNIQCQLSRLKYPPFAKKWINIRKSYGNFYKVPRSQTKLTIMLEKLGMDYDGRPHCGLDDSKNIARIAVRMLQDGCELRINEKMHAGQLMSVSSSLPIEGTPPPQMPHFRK
inactive: nilotinib 0.004 | [1] -0.008 | dasatinib -0.012 | [2] 0.035 | [3] 0.041 | quisinostat -0.019 | tipifarnib 0.043 | [4] 0.08 | [5] -0.019 | [6] 0.058

FARSB (UniProt Q9NSD9)
inactive: nilotinib -0.019 | [1] -0.005 | dasatinib -0.019 | [2] 0.006 | [3] 0.032 | quisinostat -0.001 | tipifarnib 0.02 | [4] 0.027 | [5] 0.002 | [6] -0.014

EIF2B4 isoform 2 (UniProt Q9UI10)
UniProt Q9UI10, sequence (Q9UI10 whole entry, looked up): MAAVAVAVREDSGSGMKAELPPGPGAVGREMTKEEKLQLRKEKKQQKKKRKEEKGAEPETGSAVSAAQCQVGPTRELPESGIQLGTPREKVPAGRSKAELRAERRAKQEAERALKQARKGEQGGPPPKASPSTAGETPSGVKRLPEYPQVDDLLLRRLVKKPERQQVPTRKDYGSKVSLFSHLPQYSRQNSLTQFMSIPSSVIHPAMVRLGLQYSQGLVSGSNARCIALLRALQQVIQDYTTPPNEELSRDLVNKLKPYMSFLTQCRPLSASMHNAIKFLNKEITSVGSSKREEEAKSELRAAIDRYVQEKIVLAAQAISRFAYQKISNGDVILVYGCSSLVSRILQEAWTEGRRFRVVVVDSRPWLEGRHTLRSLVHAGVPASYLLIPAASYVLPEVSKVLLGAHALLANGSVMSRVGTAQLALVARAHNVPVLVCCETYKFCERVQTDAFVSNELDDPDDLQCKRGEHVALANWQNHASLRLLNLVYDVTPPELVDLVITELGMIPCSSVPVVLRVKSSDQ
inactive: nilotinib -0.002 | [1] 0.004 | dasatinib -0.022 | [2] 0.003 | [3] 0.011 | quisinostat 0 | tipifarnib 0.037 | [4] 0.074 | [5] -0.003 | [6] 0.002

FKBP8 isoform 2 (UniProt Q14318)
inactive: nilotinib -0.019 | [1] -0.055 | dasatinib -0.056 | [2] 0.014 | [3] 0.011 | quisinostat -0.21 | tipifarnib -0.005 | [4] 0.067 | [5] 0.02 | [6] 0.005

FAM83A (UniProt Q86UY5)
inactive: nilotinib -0.007 | [1] -0.069 | dasatinib -0.028 | [2] -0.016 | [3] -0.033 | quisinostat -0.088 | tipifarnib -0.08 | [4] 0.034 | [5] 0.004 | [6] -0.019

DUS3L (UniProt Q96G46)
UniProt Q96G46, sequence (Q96G46 whole entry, looked up): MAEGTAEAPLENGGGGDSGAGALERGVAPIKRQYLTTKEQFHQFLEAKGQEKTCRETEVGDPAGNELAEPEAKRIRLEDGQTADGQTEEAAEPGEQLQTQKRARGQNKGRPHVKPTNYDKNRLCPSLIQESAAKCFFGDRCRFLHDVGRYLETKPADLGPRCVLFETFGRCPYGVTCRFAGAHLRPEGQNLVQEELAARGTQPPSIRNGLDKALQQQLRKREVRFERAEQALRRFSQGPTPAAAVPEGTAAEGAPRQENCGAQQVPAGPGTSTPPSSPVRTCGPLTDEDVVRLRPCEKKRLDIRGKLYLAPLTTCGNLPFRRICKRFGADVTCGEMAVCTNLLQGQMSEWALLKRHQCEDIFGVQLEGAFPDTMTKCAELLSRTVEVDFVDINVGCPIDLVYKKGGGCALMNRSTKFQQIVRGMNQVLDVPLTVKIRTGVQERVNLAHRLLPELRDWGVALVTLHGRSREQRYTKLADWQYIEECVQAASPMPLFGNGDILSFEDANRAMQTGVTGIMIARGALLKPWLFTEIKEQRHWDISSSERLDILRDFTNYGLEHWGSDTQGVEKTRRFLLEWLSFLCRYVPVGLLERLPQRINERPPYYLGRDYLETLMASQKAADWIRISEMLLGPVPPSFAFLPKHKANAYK
inactive: nilotinib 0.008 | [1] -0.022 | dasatinib -0.019 | [2] -0.014 | [3] 0.004 | quisinostat -0.098 | tipifarnib -0.017 | [4] 0.026 | [5] 0 | [6] -0.021

ELAVL1 isoform 2 (UniProt Q15717)
UniProt Q15717, sequence (Q15717 whole entry, looked up): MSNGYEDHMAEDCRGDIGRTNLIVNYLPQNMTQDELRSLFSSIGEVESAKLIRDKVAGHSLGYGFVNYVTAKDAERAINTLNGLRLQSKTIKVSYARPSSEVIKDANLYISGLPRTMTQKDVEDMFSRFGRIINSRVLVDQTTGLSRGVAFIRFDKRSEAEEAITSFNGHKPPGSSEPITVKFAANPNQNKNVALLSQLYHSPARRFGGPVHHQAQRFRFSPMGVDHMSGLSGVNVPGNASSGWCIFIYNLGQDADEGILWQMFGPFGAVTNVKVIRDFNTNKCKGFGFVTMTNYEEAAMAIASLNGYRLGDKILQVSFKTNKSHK
inactive: nilotinib -0.035 | [1] -0.014 | dasatinib -0.029 | [2] -0.009 | [3] 0.037 | quisinostat -0.079 | tipifarnib 0.003 | [4] 0.034 | [5] 0.008 | [6] 0.03

DUS2 (UniProt Q9NX74)
inactive: nilotinib 0.021 | [1] -0.035 | dasatinib 0.037 | [2] 0.011 | [3] -0.024 | quisinostat 0.088 | tipifarnib -0.019 | [4] 0 | [5] 0.014 | [6] -0.045

FAM98A (UniProt Q8NCA5)
inactive: nilotinib -0.045 | [1] 0.034 | dasatinib -0.034 | [2] 0.018 | [3] -0.022 | quisinostat -0.042 | tipifarnib 0.009 | [4] -0.004 | [5] -0.028 | [6] -0.014

GEMIN2 (UniProt O14893)
UniProt O14893, sequence (O14893 whole entry, looked up): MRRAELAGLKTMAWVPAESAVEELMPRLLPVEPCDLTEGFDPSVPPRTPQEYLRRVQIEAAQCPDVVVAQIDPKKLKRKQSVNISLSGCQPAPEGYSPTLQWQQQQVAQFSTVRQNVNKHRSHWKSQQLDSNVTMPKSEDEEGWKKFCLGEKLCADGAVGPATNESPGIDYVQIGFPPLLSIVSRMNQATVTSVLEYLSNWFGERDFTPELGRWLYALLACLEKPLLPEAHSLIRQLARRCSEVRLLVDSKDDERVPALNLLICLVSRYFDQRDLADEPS
inactive: nilotinib -0.019 | [1] 0.014 | dasatinib -0.03 | [2] 0.032 | [3] -0.033 | quisinostat 0.142 | tipifarnib 0.059 | [4] 0.004 | [5] -0.039 | [6] 0.049

FYCO1 isoform 4 (UniProt Q9BQS8)
UniProt Q9BQS8, sequence (Q9BQS8 whole entry, looked up): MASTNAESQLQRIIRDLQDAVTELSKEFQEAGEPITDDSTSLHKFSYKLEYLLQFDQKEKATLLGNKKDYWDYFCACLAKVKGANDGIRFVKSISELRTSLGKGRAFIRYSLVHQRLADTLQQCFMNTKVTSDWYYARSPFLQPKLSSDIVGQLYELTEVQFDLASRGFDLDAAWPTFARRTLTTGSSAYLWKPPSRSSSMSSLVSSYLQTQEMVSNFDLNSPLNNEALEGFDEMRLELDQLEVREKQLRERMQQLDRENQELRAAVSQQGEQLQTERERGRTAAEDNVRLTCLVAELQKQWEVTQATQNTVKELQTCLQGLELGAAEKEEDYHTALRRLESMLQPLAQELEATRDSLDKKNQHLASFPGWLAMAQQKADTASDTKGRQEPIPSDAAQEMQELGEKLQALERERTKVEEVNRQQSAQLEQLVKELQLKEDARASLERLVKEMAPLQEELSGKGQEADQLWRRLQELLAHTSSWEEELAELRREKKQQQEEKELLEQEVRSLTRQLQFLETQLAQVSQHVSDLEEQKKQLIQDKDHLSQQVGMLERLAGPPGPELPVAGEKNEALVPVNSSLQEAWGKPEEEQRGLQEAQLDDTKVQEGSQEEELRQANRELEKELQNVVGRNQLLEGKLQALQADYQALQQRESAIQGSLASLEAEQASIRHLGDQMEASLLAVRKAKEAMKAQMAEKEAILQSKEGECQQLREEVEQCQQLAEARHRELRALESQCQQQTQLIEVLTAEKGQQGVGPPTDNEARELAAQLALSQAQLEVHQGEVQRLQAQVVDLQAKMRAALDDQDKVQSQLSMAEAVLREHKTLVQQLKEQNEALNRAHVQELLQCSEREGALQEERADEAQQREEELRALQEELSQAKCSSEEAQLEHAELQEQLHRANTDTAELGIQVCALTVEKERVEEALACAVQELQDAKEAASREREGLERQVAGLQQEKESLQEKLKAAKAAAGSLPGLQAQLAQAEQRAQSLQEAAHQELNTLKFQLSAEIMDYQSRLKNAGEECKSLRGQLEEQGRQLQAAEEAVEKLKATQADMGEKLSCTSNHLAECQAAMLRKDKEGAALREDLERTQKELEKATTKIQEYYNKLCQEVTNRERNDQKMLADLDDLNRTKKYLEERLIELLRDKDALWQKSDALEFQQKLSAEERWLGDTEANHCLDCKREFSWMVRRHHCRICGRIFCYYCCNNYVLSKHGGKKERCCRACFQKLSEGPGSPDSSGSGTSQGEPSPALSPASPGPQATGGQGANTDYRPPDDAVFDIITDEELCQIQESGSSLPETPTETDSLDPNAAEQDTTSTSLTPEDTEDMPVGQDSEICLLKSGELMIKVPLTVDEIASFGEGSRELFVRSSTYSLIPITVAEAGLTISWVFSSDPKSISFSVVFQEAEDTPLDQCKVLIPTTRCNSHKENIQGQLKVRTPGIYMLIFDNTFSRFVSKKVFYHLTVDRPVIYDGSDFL
inactive: nilotinib -0.02 | [1] -0.022 | dasatinib 0.011 | [2] 0.016 | [3] 0.031 | quisinostat -0.014 | tipifarnib -0.012 | [4] 0.019 | [5] 0.015 | [6] -0.008

EHHADH (UniProt Q08426)
inactive: nilotinib -0.048 | [1] -0.091 | dasatinib -0.011 | [2] 0.045 | [3] -0.047 | quisinostat -0.072 | tipifarnib 0.052 | [4] -0.003 | [5] 0.025 | [6] 0.097

FDFT1 (UniProt P37268)
UniProt P37268, sequence (P37268 whole entry, looked up): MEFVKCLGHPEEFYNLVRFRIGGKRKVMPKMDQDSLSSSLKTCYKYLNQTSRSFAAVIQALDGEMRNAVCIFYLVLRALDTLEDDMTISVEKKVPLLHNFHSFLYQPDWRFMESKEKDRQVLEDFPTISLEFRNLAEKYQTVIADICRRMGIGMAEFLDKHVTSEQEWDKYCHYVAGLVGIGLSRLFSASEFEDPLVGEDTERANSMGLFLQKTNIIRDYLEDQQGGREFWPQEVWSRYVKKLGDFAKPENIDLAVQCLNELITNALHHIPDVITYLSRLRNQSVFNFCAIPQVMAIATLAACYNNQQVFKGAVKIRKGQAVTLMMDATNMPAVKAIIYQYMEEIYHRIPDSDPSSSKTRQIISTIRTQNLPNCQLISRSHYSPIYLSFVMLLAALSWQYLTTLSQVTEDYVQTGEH
inactive: nilotinib 0.032 | [1] -0.048 | dasatinib -0.012 | [2] -0.037 | [3] -0.008 | quisinostat -0.014 | tipifarnib -0.053 | [4] 0.005 | [5] 0.042 | [6] -0.025

GAPDH (UniProt P04406)
UniProt P04406, sequence (P04406 whole entry, looked up): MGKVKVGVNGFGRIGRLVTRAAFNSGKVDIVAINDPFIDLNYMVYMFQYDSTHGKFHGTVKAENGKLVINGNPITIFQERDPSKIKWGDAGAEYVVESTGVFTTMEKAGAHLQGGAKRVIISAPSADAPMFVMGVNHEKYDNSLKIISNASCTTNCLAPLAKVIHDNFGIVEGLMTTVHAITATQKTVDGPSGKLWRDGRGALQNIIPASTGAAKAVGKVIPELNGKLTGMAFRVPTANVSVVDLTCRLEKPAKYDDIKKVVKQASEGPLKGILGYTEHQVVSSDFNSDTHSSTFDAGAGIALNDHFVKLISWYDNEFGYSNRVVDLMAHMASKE
inactive: nilotinib 0.045 | [1] -0.026 | dasatinib -0.001 | [2] -0.023 | [3] 0 | quisinostat 0.114 | tipifarnib 0.042 | [4] 0 | [5] -0.019 | [6] 0.018
